# Calls of active or inactive are those of the source. How the source made its calls: active means hit-call score of the fitted dose curve at least 0.9, where 1 is the maximum; inactive means score below 0.9.
# Legend:
# Conditions in all cases: mRNA level, 48 h; actives raise or lower the signal
# [1] = read-out: Lipase C (LIPC), LIPC (gene 3990); assay: LTEA_HepaRG_LIPC: Life Technologies and Expression Analysis (LTEA) Assay for Lipase C (LIPC) using HepaRG (AID 2283514)
# In short: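 Read-out is LIPC transcript level by TaqMan qRT-PCR, normalized to three housekeeping genes, after 48 h chemical treatment of human HepaRG liver cells. Curves span eight concentrations topping at 100 uM; activity in either direction scored relative to 0.5% DMSO.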
# [2] = read-out: Lipoprotein lipase (LPL), LPL (gene 4023); assay: LTEA_HepaRG_LPL: Life Technologies and Expression Analysis (LTEA) Assay for Lipoprotein lipase (LPL) using HepaRG (AID 2283515)
# In short: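 Read-out is LPL transcript level by qRT-PCR, normalized to three housekeeping genes and fitted bidirectionally against the DMSO control. Human HepaRG cells received chemicals for 48 h at up to 100 uM.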
# [3] = read-out: MicroRNA 122 (MIR122), gene 406906; assay: LTEA_HepaRG_MIR122: Life Technologies and Expression Analysis (LTEA) Assay for MicroRNA 122 (MIR122) using HepaRG (AID 2283516); further: the transcript read is the microRNA miR-122
# In short: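 Differentiated human HepaRG cells in serum-free induction medium exposed 48 h to 8 half-log concentrations from 100 uM in 0.5% DMSO, duplicate. MIR122 quantified by Fluidigm TaqMan qRT-PCR, normalised to ACTB, GAPDH, POLR2A; fold change fitted bidirectionally versus DMSO.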
# [4] = read-out: matrix metalloproteinase-10 (MMP10), MMP10 (gene 4319); assay: LTEA_HepaRG_MMP10: Life Technologies and Expression Analysis (LTEA) Assay for matrix metalloproteinase-10 (MMP10) using HepaRG (AID 2283517)
# In short: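 Gain or loss of MMP10 mRNA is fitted relative to the 0.5% DMSO vehicle. The human hepatic line HepaRG receives a 48-hour serum-free exposure, in duplicate, with a maximum concentration of 100 uM.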
# [5] = read-out: MYC, MYC (gene 4609); assay: LTEA_HepaRG_MYC: Life Technologies and Expression Analysis (LTEA) Assay for MYC using HepaRG (AID 2283518)
# In short: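 MYC transcript changes, up or down relative to 0.5% DMSO, from TaqMan qRT-PCR normalized to three housekeeping genes. Human HepaRG cultures received chemicals for 48 h at eight half-log concentrations up to 100 uM, in duplicate.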
# [6] = read-out: matrix metalloproteinase-3 (MMP3), MMP3 (gene 4314); assay: LTEA_HepaRG_MMP3: Life Technologies and Expression Analysis (LTEA) Assay for matrix metalloproteinase-3 (MMP3) using HepaRG (AID 2283519)
# In short: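 HepaRG, human; 48 h dosing, 8 conc. (max 100 uM, half-log), duplicate, 0.5% DMSO. Readout: MMP3 transcript by Fluidigm TaqMan qRT-PCR, ACTB/GAPDH/POLR2A-normalised. Gain or loss fitted vs DMSO.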
# [7] = read-out: Paternally Expressed 10 (PEG10), PEG10 (gene 23089); assay: LTEA_HepaRG_PEG10: Life Technologies and Expression Analysis (LTEA) Assay for Paternally Expressed 10 (PEG10) using HepaRG (AID 2283520)
# In short: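 Differentiated HepaRG cells exposed 48 h in serum-free induction medium to eight half-log concentrations topping at 100 uM, 0.5% DMSO, in duplicate. PEG10 mRNA quantified by TaqMan qRT-PCR, normalized to ACTB, GAPDH and POLR2A; bidirectional fit versus DMSO.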
# [8] = read-out: Protein phosphatase 2A (PPP2R4), PTPA (gene 5524); assay: LTEA_HepaRG_PPP2R4: Life Technologies and Expression Analysis (LTEA) Assay for Protein phosphatase 2A (PPP2R4) using HepaRG (AID 2283522)
# In short: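 Differentiated human HepaRG cells in serum-free induction medium were exposed 48 h to 8 concentrations (top 100 µM, half-log steps, duplicate) in 0.5% DMSO. PPP2R4 mRNA was measured by TaqMan qRT-PCR, normalised to ACTB, GAPDH and POLR2A, and fitted bidirectionally versus DMSO.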
# [9] = read-out: Phosphatase and tensin (PTEN), PTEN (gene 5728); assay: LTEA_HepaRG_PTEN: Life Technologies and Expression Analysis (LTEA) Assay for Phosphatase and tensin (PTEN) using HepaRG (AID 2283523)
# In short: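 Read-out is PTEN transcript level by multiplexed TaqMan qRT-PCR after 48 h chemical treatment of human HepaRG cultures in serum-free induction medium. Concentrations spanned 100 uM downward in half-log steps, 0.5% DMSO throughout; activity fitted in both directions against vehicle.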
# [10] = read-out: solute carrier (SLC22A1), SLC22A1 (gene 6580); assay: LTEA_HepaRG_SLC22A1: Life Technologies and Expression Analysis (LTEA) Assay for solute carrier (SLC22A1) using HepaRG (AID 2283524)
# In short: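 HepaRG (human liver line), 48 h dosing in serum-free induction medium; 8 conc., half-log down from 100 uM, 0.5% DMSO vehicle, duplicates. Endpoint: SLC22A1 mRNA, qRT-PCR, housekeeping-normalized; gain/loss fit vs DMSO.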
# [11] = read-out: Pyruvate Dehydrogenase Kinase 4 (PDK4), PDK4 (gene 5166); assay: LTEA_HepaRG_PDK4: Life Technologies and Expression Analysis (LTEA) Assay for Pyruvate Dehydrogenase Kinase 4 (PDK4) using HepaRG (AID 2283525)
# In short: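 In this multiplexed human HepaRG expression assay, cells are treated 48 h with test chemicals across an eight-point range starting at 100 uM. PDK4 mRNA changes, normalized to ACTB/GAPDH/POLR2A, are fitted in both directions relative to vehicle.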
# [12] = read-out: NAD(P)H dehydrogenase [quinone] 1 (NQO1), NQO1 (gene 1728); assay: LTEA_HepaRG_NQO1: Life Technologies and Expression Analysis (LTEA) Assay for NAD(P)H dehydrogenase [quinone] 1 (NQO1) using HepaRG (AID 2283526)
# In short: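 Differentiated human HepaRG cells in serum-free induction medium, dosed in duplicate for 48 h at 8 half-log concentrations up to 100 uM in 0.5% DMSO. NQO1 mRNA by qRT-PCR normalized to ACTB, GAPDH, POLR2A; bidirectional fit versus DMSO baseline.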
# [13] = read-out: succinate dehydrogenase complex iron sulfur subunit B (SDHB), SDHB (gene 6390); assay: LTEA_HepaRG_SDHB: Life Technologies and Expression Analysis (LTEA) Assay for succinate dehydrogenase complex iron sulfur subunit B (SDHB) using HepaRG (AID 2283528)
# In short: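 HepaRG cells (~100,000/well, plated 48 h) exposed in duplicate for 48 h in serum-free induction medium to 8-point half-log series from 100 uM in 0.5% DMSO; mRNA by qRT-PCR normalised to ACTB, GAPDH, POLR2A; bidirectional fit versus DMSO.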
# [14] = read-out: Signal transducer and activator of transcription 3 (Homo sapiens) (UniProt P40763); assay: LTEA_HepaRG_STAT3: Life Technologies and Expression Analysis (LTEA) Assay for Signal transducer and activator of transcription (STAT3) using HepaRG (AID 2283529)
# In short: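 Read-out is STAT3 mRNA level by qRT-PCR, normalized to three housekeeping genes, in human HepaRG liver cells treated for 48 h. Concentrations ran from 100 uM downward in half-log steps; curves were fitted for gain or loss relative to 0.5% DMSO.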
# [15] = read-out: solute carrier (SLCO1B1), SLCO1B1 (gene 10599); assay: LTEA_HepaRG_SLCO1B1: Life Technologies and Expression Analysis (LTEA) Assay for solute carrier (SLCO1B1) using HepaRG (AID 2283530)
# In short: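 SLCO1B1 transcript levels were quantified by TaqMan qRT-PCR using three housekeeping genes for normalization. This followed 48 h chemical exposure (100 uM top, half-log, 8 points, 0.5% DMSO) of HepaRG liver cells, with gain or loss fitted relative to DMSO.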
# [16] = read-out: sulfotransferase 2A1 (SULT2A1), SULT2A1 (gene 6822); assay: LTEA_HepaRG_SULT2A1: Life Technologies and Expression Analysis (LTEA) Assay for sulfotransferase 2A1 (SULT2A1) using HepaRG (AID 2283531)
# In short: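 Expression change of SULT2A1, by qRT-PCR with three housekeeping-gene normalization, was scored bidirectionally versus DMSO. Cells: differentiated HepaRG, dosed in duplicate for 48 h across 8 points, highest 100 µM, half-log dilution, 0.5% DMSO.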
# [17] = read-out: Transforming Growth Factor (TGFB1), TGFB1 (gene 7040); assay: LTEA_HepaRG_TGFB1: Life Technologies and Expression Analysis (LTEA) Assay for Transforming Growth Factor (TGFB1) Transporter using HepaRG (AID 2283533)
# In short: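 TGFB1 transcript measured by qRT-PCR with normalisation to three housekeeping genes (ACTB, GAPDH, POLR2A); human HepaRG line treated in duplicate for 48 hr with an 8-point series topping at 100 uM, 0.5% DMSO vehicle, bidirectionally fitted.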
# [18] = read-out: Nuclear factor NF-kappa-B p105 subunit (Homo sapiens) (UniProt P19838); assay: LTEA_HepaRG_NFKB1: Life Technologies and Expression Analysis (LTEA) Assay for Nuclear Factor Kappa B Subunit 1 (NFKB1) using HepaRG (AID 2283521)
# In short: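 Differentiated human HepaRG cells in serum-free induction medium with 0.5% DMSO were exposed for 48 h to eight half-log concentrations, top 100 uM, in duplicate. NFKB1 mRNA measured by Fluidigm TaqMan qRT-PCR, normalised to ACTB, GAPDH and POLR2A; bidirectional fit versus DMSO.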
# [19] = read-out: Transforming Growth Factor (TGFA), TGFA (gene 7039); assay: LTEA_HepaRG_TGFA: Life Technologies and Expression Analysis (LTEA) Assay for Transforming Growth Factor (TGFA) using HepaRG (AID 2283532)
# In short: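 HepaRG (human liver line), 48 h exposure, 8 conc. half-log down from 100 uM, 0.5% DMSO vehicle, duplicates; serum-free induction medium. TGFA mRNA by TaqMan qRT-PCR, ACTB/GAPDH/POLR2A normalization; gain/loss fit vs DMSO.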
# [20] = read-out: Nuclear factor erythroid 2-related factor 2 (Homo sapiens) (UniProt Q16236); assay: LTEA_HepaRG_NFE2L2: Life Technologies and Expression Analysis (LTEA) Assay for Nuclear factor erythroid 2-related factor 2 (NFE2L2) Transcription Factor using HepaRG (AID 2283527);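 further: TaqMan qRT-PCR transcript level normalised to ACTB GAPDH and POLR2A housekeeping genes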
# In short: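 Transcript level of NFE2L2 is the read-out, measured by microfluidic TaqMan qRT-PCR and normalized to three housekeeping genes. Human HepaRG cultures received test chemical for 48 h at up to 100 uM in half-log steps. Gain or loss of signal is fitted relative to 0.5% DMSO.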
# Chain of Signal transducer and activator of transcription 3 (Homo sapiens) (P40763 whole entry, looked up): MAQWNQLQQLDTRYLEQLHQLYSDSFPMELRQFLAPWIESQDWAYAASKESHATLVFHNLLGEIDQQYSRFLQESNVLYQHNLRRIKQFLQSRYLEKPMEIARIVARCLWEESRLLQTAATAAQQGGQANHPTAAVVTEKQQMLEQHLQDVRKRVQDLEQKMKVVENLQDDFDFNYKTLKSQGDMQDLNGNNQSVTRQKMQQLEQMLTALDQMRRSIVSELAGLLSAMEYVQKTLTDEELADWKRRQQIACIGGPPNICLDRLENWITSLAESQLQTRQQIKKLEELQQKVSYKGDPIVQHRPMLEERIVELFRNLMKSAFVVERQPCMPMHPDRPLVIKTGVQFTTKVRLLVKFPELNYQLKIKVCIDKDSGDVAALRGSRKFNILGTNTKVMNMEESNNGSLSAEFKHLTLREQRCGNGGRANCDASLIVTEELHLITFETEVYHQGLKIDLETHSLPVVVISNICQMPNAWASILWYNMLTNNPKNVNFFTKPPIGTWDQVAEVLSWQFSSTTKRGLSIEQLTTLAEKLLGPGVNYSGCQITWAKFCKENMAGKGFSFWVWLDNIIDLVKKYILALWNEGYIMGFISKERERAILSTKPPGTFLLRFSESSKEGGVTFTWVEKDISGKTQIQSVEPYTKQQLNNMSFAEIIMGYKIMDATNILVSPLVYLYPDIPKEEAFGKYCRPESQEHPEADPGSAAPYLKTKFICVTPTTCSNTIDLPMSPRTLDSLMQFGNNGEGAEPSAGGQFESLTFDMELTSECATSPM
# Chain of Nuclear factor NF-kappa-B p105 subunit (Homo sapiens) (P19838 whole entry, looked up): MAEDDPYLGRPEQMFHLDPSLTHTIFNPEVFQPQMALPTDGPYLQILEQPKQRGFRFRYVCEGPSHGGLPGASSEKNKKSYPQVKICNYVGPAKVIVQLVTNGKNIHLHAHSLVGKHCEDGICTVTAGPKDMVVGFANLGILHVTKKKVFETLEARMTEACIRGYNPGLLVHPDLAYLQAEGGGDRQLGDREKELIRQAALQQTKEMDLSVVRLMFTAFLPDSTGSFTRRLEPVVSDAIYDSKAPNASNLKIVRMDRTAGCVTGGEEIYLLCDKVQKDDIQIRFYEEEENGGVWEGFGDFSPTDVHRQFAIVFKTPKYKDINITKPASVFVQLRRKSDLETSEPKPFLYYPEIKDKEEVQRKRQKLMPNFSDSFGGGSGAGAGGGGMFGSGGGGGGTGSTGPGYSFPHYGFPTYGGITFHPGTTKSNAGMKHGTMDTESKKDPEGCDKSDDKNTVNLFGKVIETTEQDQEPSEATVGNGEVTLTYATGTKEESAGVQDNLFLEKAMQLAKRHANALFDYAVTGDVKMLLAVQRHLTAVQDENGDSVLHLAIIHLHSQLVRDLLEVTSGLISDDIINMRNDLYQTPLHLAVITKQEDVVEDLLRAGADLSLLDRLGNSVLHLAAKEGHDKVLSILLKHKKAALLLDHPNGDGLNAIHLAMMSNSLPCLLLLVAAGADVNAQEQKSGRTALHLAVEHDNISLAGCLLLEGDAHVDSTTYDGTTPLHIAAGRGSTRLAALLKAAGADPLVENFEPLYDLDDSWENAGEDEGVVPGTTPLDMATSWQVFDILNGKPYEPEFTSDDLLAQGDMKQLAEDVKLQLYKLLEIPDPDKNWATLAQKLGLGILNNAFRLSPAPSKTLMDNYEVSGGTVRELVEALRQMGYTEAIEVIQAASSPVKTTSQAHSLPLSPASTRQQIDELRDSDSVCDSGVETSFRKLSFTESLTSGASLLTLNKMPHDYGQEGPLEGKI
# Chain of Nuclear factor erythroid 2-related factor 2 (Homo sapiens) (Q16236 whole entry, looked up): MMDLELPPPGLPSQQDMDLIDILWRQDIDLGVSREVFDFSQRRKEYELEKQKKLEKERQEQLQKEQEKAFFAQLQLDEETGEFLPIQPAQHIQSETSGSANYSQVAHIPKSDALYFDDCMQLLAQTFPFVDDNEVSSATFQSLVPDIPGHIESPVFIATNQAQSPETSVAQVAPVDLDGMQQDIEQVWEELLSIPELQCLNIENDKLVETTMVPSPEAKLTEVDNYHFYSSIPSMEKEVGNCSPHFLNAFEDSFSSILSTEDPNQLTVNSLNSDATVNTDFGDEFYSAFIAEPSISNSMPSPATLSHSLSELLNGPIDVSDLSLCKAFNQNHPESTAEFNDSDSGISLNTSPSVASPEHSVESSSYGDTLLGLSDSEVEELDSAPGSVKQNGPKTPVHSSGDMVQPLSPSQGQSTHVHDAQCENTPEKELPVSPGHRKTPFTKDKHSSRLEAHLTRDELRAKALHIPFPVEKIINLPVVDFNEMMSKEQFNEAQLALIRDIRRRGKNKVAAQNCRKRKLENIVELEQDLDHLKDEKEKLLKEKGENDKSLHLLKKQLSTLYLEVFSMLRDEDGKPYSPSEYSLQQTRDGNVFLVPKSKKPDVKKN
smiles,measurement,setting,value
N#Cc1nn(-c2c(Cl)cc(C(F)(F)F)cc2Cl)c(N)c1S(=O)C(F)(F)F (stereo not drawn),AC50,[1],42.6 µM (active)
same,AC50,[2],31.3 µM (active)
same,AC50,[3],59.2 µM (active)
same,AC50,[4],30.7 µM (active)
same,AC50,[5],35.1 µM (active)
same,AC50,[6],50.2 µM (active)
same,AC50,[7],23.6 µM (active)
same,AC50,[8],11.5 µM (active)
same,outcome,[9],inactive
same,AC50,[10],19.6 µM (active)
same,AC50,[11],23.1 µM (active)
same,AC50,[12],81.6 µM (active)
same,outcome,[13],inactive
same,outcome,[14],inactive
same,AC50,[15],36.2 µM (active)
same,AC50,[16],50.2 µM (active)
same,outcome,[17],inactive
CNC(=S)S,outcome,[1],inactive
same,outcome,[2],inactive
same,outcome,[3],inactive
same,outcome,[4],inactive
same,outcome,[5],inactive
same,outcome,[6],inactive
same,outcome,[18],inactive
same,outcome,[8],inactive
same,outcome,[9],inactive
same,outcome,[10],inactive
same,outcome,[11],inactive
same,outcome,[12],inactive
same,outcome,[13],inactive
same,outcome,[14],inactive
same,outcome,[15],inactive
same,outcome,[16],inactive
same,outcome,[19],inactive
same,outcome,[17],inactive
CCOC(=O)CC(SP(=S)(OC)OC)C(=O)OCC (stereo not drawn),outcome,[1],inactive
same,outcome,[2],inactive
same,outcome,[3],inactive
same,outcome,[4],inactive
same,outcome,[5],inactive
same,outcome,[6],inactive
same,outcome,[18],inactive
same,outcome,[8],inactive
same,outcome,[9],inactive
same,outcome,[10],inactive
same,outcome,[11],inactive
same,outcome,[12],inactive
same,outcome,[20],inactive
same,outcome,[13],inactive
same,outcome,[14],inactive
same,outcome,[15],inactive
same,outcome,[16],inactive
same,outcome,[17],inactive
